Screening data as filed in PubChem.
TEAD-YAP inh: TEAD-YAP interaction inhibition. HEK-TIYL cells, TEAD-Gal4/YAP UAS-luciferase luminescence. inhibition, % at 9.12 µM. 640,000 compounds, 1.4% hits. AID 1259422; in the data active = inhibition above about 32%;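 also: 0% = median of test compound wells and 100% = reference inhibitor wells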
GPR151 ag: human GPR151 activation. Q8TDV0. 650,000 compounds, 1% hits. AID 1508602. PathHunter beta-arrestin GPR151 cells, luminescence. activation, % at 11.2 µM; in the data active = activation above about 4.9%;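 also: 0% = median of compound wells and 100% = cells with positive control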
MITF inh: blocks human microphthalmia-associated transcription factor | AlphaScreen MITF homodimerization, bead proximity signal | 650,000 compounds, 0.91% hits | O75030 | inhibition, % at 2.6 µM | AID 1259374; in the data active = inhibition above about 50%;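 also: 0% = vehicle wells with protein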
Target sequence (O75030 whole entry, looked up): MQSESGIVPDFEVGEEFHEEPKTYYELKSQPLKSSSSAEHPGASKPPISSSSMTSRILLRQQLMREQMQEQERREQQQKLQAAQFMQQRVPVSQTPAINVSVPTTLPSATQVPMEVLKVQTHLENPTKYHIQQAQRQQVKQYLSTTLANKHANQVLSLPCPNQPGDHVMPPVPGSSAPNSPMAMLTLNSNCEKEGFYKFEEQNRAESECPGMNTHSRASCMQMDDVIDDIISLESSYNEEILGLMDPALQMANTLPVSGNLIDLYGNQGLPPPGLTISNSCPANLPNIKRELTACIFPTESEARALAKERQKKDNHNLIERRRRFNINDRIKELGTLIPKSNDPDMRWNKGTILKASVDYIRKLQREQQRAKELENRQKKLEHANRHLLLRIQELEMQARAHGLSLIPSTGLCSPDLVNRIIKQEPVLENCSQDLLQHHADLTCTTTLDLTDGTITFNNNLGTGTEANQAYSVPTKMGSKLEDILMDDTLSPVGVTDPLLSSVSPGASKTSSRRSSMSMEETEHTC
FBW7 activator: human FBW7 E3 ligase activation, primary screen; Q969H0; AlphaScreen FBW7–phospho-cyclin E peptide binding, activator screen; 650,000 compounds, 0.13% hits; AID 1259310; normalized activity (activation), % at 26.1 µM; in the data active = normalized activity above about 1.9%;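 also: purified mutant Fbw7 with reduced substrate affinity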
* marks the source's active call; other numbers are inactive results. Compounds with a hit are over-represented: about 3.5% of the library has one in this group of screens.

SMILES	TEAD-YAP inh	GPR151 ag	MITF inh	FBW7 activator
CC(C)(C)c1ccccc1OCC(=O)Nc1nccs1	5	-1	-13	0
Cc1ccc(NC(=O)CN(C)S(=O)(=O)c2ccc(Br)cc2)cc1C	-2	1	-13	0
O=C(NC(=S)Nc1ccccc1F)c1cccc([N+](=O)[O-])c1	-2	-1	6	0
CCCC1NC(=S)N(C2CCCCC2)C1=O (stereo not given)	-7	1	-9	0
FC(F)(F)c1ccc(Cn2cnc3c(NCc4ccccc4)nc(N4CCC(N5CCOCC5)CC4)nc32)cc1	-1	1	15	0
COc1ccccc1-n1c(SCC(=O)Nc2ccc(C)cc2)nnc1-c1ccncc1	4	-1	-16	0
Cc1ccn2cc(-c3ccc(O)c(O)c3)nc2c1	64*	-7	21	0
O=C(c1ccccc1)N1CCN(C(=O)c2ccncc2)CC1	5	0	1	0
Cc1ccc(S(=O)(=O)N(CCc2ccccc2)CC(=O)Nc2ccc3c(c2)OCO3)cc1	-8	1	13	1
Cc1ccnc(NC(=O)COc2ccc(Br)cc2Cl)c1	93*	-2	-6	0
CCn1c(SCc2cccc(C)c2)nc2c(c1=O)SCC2	6	2	-9	0
COc1ccc(O)c(/C=N\NC(=O)c2n[nH]c([N+](=O)[O-])n2)c1	4	-1	53*	-1
NC(=O)C1CCN(C(=O)CSCc2ccccc2Br)CC1	-12	-1	16	0
O=C(Nc1ccc2c(c1)OC(F)(F)O2)c1cc([N+](=O)[O-])ccc1Cl	68*	0	5	0
Cc1cc(C)c(NC(=O)C(C)Sc2nnc(-c3ccc(C(C)(C)C)cc3)n2C)c(C)c1 (stereo not given)	10	-1	6	0
O=C(/C=C/c1ccc(O)c(O)c1)c1ccc(O[C@@H]2O[C@H](CO)[C@@H](O)[C@H](O)[C@H]2O)c(O)c1O	2	3	56*	0
CCN1CCN(CCCNC(=O)c2nn(-c3ccccc3OC)c(=O)c3ccccc23)CC1	2	0	-7	0
CCOC(=O)CCC(=O)Nc1cc(-c2ccc(C)cc2)[nH]n1	2	0	-7	0
O=C(NCCc1ccccc1)c1ccc(OC2CCN(C(=O)c3ccoc3)CC2)cc1	53*	1	11	0
O=c1oc2ccccc2cc1-c1cn2cc(Cl)ccc2n1	19	-1	0	0
NC(=O)c1ccccc1Nc1cc(NC(=O)Cc2ccc(F)c(F)c2)ncc1C(F)(F)F	92*	1	9	0
CC(C(=O)Nc1ccc(Br)cc1F)N1Cc2ccccc2C1=O (stereo not given)	2	1	0	0
Cc1ccc(CCC(=O)Nc2ncc(Cc3ccccc3F)s2)o1	51*	0	9	0
CCc1ccc(C(=O)COC(=O)CCC(=O)Nc2ccc([N+](=O)[O-])cc2)cc1	3	-1	13	0
O=C(Nc1cccc2ccccc12)c1ccccc1I	4	2	-1	0
SMILES	TEAD-YAP inh	GPR151 ag	MITF inh	FBW7 activator
COCCNc1ccc2ncc(-c3cccc(NS(C)(=O)=O)c3)n2n1	42*	1	-18	0
Oc1ccc(Br)cc1CN1CCC(N2CCCCC2)CC1	-1	-1	46	-1
Cc1nc2cnc(-c3ccc(O)cc3)cn2c1NC(=O)c1cccs1	-1	0	3	0
COc1ccc(-c2c(C)nn3c(NCc4ccncc4)cc(C)nc23)cc1	-7	0	21	4.0*
Cc1ccc(Oc2nc3ccccn3c(=O)c2/C=C(\C#N)C(=O)N2CCOCC2)c(C)c1	34*	0	4	0
Clc1ccc(-c2cc3c(nn2)Nc2ccccc2N3)cc1	86*	-5	8	0
CSCCC1NC2(C(=O)N(C)c3ccccc32)C2C(=O)N(C(C)C)C(=O)C12 (stereo not given)	3	2	0	0
CCOC(=O)c1ccc(N2NC(=O)/C(=C/c3ccc([N+](=O)[O-])o3)C2=O)cc1	16	0	66*	0
O=C(CCS(=O)(=O)c1ccc2c(c1)OCC(=O)N2)Nc1ccc(C(F)(F)F)cc1	-3	-1	-3	0
Cn1ncc2c(N3CCN(Cc4ccc5c(c4)OCO5)CC3)ncnc21	2	1	6	1
CCSc1c(-c2ccc3ccccc3n2)cnc2ccccc12	-35	1	10	0
O=C(CSc1nnc2n1CCN2c1ccccc1)NCc1ccco1	-3	-1	16	0
NNC(=O)c1c(N)n(-c2ccc3ccccc3c2)c2nc3ccccc3nc12	47*	0	-3	1
COc1ccccc1Cn1c(=S)[nH]c2cc(C(=O)N3CCCCC3)ccc2c1=O	10	-1	16	1
COc1cc(OC)cc(C(=O)N2N=C(C)CC2(O)C(F)(F)F)c1 (stereo not given)	50*	-1	-14	0
COc1cc(C(=O)N2N=C(c3ccc4ccccc4c3)CC2c2ccccc2)cc(OC)c1OC (stereo not given)	1	0	18	0
COc1ccc(O)c(C2=Nc3ccccc3N=C(c3ccc(C(C)(C)C)cc3)C2)c1	56*	2	7	0
Cc1ccc2nc(-c3ccccc3)c(N)n2c1	69*	-10	-1	0
COc1ccc(-c2cnn3c(N4CCCCC4CCO)ccnc23)cc1OC (stereo not given)	38*	-1	-7	0
Cc1ccc(S(=O)(=O)Nc2ccccc2C(=O)Nc2nc(-c3ccc(Cl)cc3)cs2)cc1	53*	1	2	0
CN(C)c1ccc(-c2cnn3c(NCc4cccs4)ccnc23)cc1	-29	-1	0	-1
Cc1cc(C)cc(NS(=O)(=O)c2ccc3c(c2)OCCCO3)c1	4	2	0	0
FC(F)(F)C1=Nc2cc(Cl)c(Cl)cc2N=C(c2cccs2)C1	37*	0	-6	0
c1ccc(-c2nc3ccccc3s2)cc1	-36	-2	8	0
CC(C)n1cnc2c(NCc3nc4ccccc4[nH]3)nc(Nc3ccccn3)nc21	85*	1	0	1
SMILES	TEAD-YAP inh	GPR151 ag	MITF inh	FBW7 activator
COc1cc(CNc2nccn3c(-c4ccc5ccccc5c4)cnc23)cc(OC)c1OC	-9	-1	7	2.0*
CCOC(=O)C(/C(N)=N/NC(=O)C(C)C)=C(/O)OCC	-1	-1	0	0
O=C(Nn1c(-c2ccc(F)cc2)nc2ccccc2c1=O)c1cccc([N+](=O)[O-])c1	10	-1	-17	0
CC1(C)C(C(=O)O)N2C(=O)C(NC(=O)C(C(=O)O)c3ccccc3)C2S1=O (stereo not given)	1	-1	23	2.5*
O=C(NCc1cccc(C(F)(F)F)c1)c1csc(Nc2ccc(N3CCOCC3)cc2)n1	51*	3	22	0
COc1ccc(C2=NN(C(=O)c3cc(OC)c(OC)c(OC)c3)C(c3ccccc3OC)C2)cc1OC (stereo not given)	35*	1	-4	0
